Test [1] deals with PRMT1 (protein arginine N-methyltransferase 1). In words: PRMT1 binders on small-molecule microarrays, primary screen, biochemical, small-molecule microarray, 635 nm fluorescence (AID 1088).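 Note: binding of Prmt1 protein to compounds spotted on small-molecule microarray slides.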 As to conditions: small-molecule microarray binding, higher = more signal.
A short description of test [2]: yeast growth modulation, basal conditions, primary screen, YJM789 clinical isolate, OD600, 24 h (AID 1089).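 Note: growth of clinical yeast isolate S. cerevisiae YJM 789 seeded 1000 cells per well; test concentration not given here.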 As to conditions: S. cerevisiae YJM789 growth, higher = more signal, called active from +8 up or from −8 down.
Test [3] can be described thus: fission yeast growth modulation, primary screen, strain 972, OD600, 24 h, no modulator (AID 1090).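 Note: basal condition with compound alone and no growth modifier present; test concentration not given here.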 Conditions: S. pombe 972 growth, higher = more signal, called active from +8 up or from −8 down.
Test [4] can be described thus: S. cerevisiae growth modulation with rapamycin, primary screen, strain BY4716, OD600, 96 h (AID 1091). Note: test concentration not given here. Conditions: higher = more signal, called active from +8 up or from −8 down.
Test [5] concerns the target Torsin-1A-interacting protein 2 (Homo sapiens) (UniProt Q8NFQ8). In words: LULL1 binders on small-molecule microarray, primary screen, cell lysate, human LULL1 lysate, 635/667 nm fluorescence (AID 1092).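 Note: probe is lysate of COS7 cells overexpressing human LULL1; score merges per-feature 667 nm fluorescence with signal-to-noise.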 Conditions: hLULL1 lysate binding, 635 nm fluorescence, higher = more signal.
Test [6] in a line: E. coli growth modulation, two-sided OD650, primary screen, E. coli filamentation project, strain DRC41, 24 h (AID 1093).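 Note: MC1000 strain lacking acrAB efflux and sulA so SOS filamentation is blocked; test concentration not given here.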 Conditions: OD650, 24 h, higher = more signal, called active from +8 up or from −8 down.
Test [7] in a line: small-molecule microarray binders of probe aLefty2, primary screen, biochemical, biotinylated probe, 635/667 nm fluorescence (AID 1094).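 Note: score merges spot fluorescence near 667 nm with spot signal-to-noise ratio.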 As to conditions: higher = more signal.
Test [8] has as its system Noggin (protein binding on small-molecule microarray). In words: Noggin binders on small-molecule microarray, primary screen, biochemical, 635/667 nm fluorescence (AID 1095).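 Note: score merges 667 nm feature fluorescence with signal to noise over triplicate slides.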 As to conditions: 635 nm fluorescence, higher = more signal.
The target of test [9] is Neurogenic locus notch homolog protein 3 (Homo sapiens) (UniProt Q9UM47). In words: NOTCH3 binders on small-molecule microarray, primary screen, biochemical, 635/667 nm fluorescence (AID 1096). Conditions: NOTCH3 binding, 635 nm fluorescence, higher = more signal.
Chain of Neurogenic locus notch homolog protein 3 (Homo sapiens) (Q9UM47 whole entry, looked up): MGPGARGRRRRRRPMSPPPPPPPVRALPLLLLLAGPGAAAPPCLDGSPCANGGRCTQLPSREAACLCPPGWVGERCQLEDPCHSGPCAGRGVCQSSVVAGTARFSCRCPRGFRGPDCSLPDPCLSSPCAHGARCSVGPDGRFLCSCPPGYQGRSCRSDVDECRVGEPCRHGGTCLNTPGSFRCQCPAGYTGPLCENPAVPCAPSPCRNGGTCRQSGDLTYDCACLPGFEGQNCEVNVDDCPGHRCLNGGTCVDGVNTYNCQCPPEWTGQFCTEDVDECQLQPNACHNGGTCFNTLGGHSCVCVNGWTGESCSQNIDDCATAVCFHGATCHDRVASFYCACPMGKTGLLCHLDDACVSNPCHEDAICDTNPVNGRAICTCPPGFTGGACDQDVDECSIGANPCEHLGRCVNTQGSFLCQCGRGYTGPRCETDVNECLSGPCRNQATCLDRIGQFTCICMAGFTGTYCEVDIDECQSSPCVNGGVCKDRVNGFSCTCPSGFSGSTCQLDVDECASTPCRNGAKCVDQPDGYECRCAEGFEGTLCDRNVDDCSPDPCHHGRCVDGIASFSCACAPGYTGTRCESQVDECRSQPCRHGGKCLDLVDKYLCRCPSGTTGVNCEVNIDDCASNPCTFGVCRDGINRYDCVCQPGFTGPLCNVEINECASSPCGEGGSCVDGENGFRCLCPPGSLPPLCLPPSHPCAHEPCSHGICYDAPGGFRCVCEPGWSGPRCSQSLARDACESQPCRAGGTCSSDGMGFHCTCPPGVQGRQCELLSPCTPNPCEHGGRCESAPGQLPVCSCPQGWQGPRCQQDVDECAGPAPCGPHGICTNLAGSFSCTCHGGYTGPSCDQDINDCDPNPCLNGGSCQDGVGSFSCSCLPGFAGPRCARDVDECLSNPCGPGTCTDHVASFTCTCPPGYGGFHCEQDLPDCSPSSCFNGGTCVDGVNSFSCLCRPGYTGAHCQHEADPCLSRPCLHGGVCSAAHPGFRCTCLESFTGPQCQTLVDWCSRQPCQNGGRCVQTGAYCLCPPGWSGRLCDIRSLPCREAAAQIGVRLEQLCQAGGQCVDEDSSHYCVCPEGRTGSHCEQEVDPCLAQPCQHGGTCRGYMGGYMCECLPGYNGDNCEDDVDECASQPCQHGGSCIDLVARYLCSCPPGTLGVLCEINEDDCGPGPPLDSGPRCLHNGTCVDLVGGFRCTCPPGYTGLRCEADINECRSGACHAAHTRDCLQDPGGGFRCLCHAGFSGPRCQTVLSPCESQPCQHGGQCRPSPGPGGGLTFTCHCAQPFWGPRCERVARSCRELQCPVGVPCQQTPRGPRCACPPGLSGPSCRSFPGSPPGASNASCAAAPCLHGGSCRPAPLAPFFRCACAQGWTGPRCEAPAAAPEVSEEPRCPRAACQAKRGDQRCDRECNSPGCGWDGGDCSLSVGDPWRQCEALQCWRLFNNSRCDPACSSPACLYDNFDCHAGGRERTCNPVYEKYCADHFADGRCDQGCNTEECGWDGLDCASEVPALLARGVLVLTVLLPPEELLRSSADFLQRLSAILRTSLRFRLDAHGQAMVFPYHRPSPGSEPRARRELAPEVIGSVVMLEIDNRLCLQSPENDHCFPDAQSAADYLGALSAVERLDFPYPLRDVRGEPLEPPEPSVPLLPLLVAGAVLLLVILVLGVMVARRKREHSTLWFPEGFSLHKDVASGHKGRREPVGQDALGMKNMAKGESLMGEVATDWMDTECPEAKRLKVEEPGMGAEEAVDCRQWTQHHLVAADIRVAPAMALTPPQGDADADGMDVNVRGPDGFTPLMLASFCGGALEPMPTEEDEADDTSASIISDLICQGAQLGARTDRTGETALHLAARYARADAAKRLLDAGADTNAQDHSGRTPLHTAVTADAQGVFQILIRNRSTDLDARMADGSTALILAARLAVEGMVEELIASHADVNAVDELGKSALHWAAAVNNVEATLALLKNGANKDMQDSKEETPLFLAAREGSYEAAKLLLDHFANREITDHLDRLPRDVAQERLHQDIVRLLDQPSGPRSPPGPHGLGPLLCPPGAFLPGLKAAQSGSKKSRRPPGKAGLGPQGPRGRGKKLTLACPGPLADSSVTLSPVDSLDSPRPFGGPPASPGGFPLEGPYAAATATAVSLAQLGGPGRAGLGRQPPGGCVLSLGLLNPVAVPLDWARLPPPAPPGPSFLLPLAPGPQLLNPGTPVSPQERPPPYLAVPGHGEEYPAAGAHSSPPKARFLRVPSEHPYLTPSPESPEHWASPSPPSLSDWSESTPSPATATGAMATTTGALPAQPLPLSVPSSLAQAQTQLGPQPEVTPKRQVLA
Test [10] can be described thus: small-molecule microarray binders of probe aEGFR, primary screen, biochemical, biotinylated probe, 635/667 nm fluorescence (AID 1097).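 Note: probe is a biotinylated anti-EGFR antibody binding compounds printed on slides; score combines fluorescence near 667 nm and signal to noise of each spot.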 As to conditions: higher = more signal.
The test system of test [11] is Plasmodium falciparum Sir2 (PF13_0152, Sir2A). Briefly: pfSir2 binders on small-molecule microarrays, primary screen, biochemical, small-molecule microarray, 635 nm fluorescence (AID 1098).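 Note: score merges spot fluorescence intensity with its signal-to-noise ratio.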 As to conditions: small-molecule microarray binding, fluorescence 635 nm; higher = more signal.
Test [12] can be described thus: small-molecule microarray binders of probe aDKK1, primary screen, biochemical, biotinylated probe, 635/667 nm fluorescence (AID 1099).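 Note: score merges 667nm spot fluorescence with signal to noise across triplicate slides; reference of the scale not given here.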 Conditions: higher = more signal.
Test [13] can be described thus: small-molecule microarray binders of probe aCHRDL2, primary screen, biochemical, biotinylated probe, 635/667 nm fluorescence (AID 1100). Conditions: higher = more signal.
Test [14] in a line: splicing luciferase reporter signal modulators, primary screen, spliceosome inhibition project, cell-based, HEK293, splice +/- reporter (AID 1101).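 Note: HEK293 cells carrying a splicing-competent luciferase reporter gene; test concentration not given here.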 As to conditions: luminescence, 24 h, higher = more signal, called active from +8 up or from −8 down. (A reporter such as luciferase makes a cellular process visible.)
Test [15] concerns the target Fibroblast growth factor 10 (Homo sapiens) (UniProt O15520). In words: FGF10 binders on small-molecule microarrays, primary screen, biochemical, small-molecule microarray, 635 nm fluorescence (AID 1102). As to conditions: FGF10 binding, fluorescence 635 nm, higher = more signal.
Test [16] deals with glycogen synthase kinase-3 (GSK3A per assay name; protocol says GSK3B). In words: GSK3 binders on small-molecule microarrays, primary screen, biochemical, small-molecule microarray, 635 nm fluorescence, GSK3A (AID 1103). Note: the record names both GSK3A and GSK3B. Conditions: small-molecule microarray binding, fluorescence 635 nm; higher = more signal.
Test [17] has as its target Epidermal growth factor receptor (Homo sapiens) (UniProt P00533). In words: EGFR binders on small-molecule microarrays, primary screen, biochemical, small-molecule microarray, 635 nm fluorescence (AID 1104).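 Note: score merges 667 nm emission intensity with spot signal to noise over triplicate slides.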 Conditions: EGFR binding, higher = more signal.
Test [18] addresses Follistatin-related protein 3 (Homo sapiens) (UniProt O95633). In words: FSTL3 binders on small-molecule microarrays, primary screen, biochemical, small-molecule microarray, 635 nm fluorescence (AID 1105).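 Note: score merges emission near 667 nm and signal to noise per printed spot across three slides.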 As to conditions: FSTL3 binding, higher = more signal.
Test [19] deals with Dickkopf-related protein 1 (Homo sapiens) (UniProt O94907). Briefly: DKK1 binders on small-molecule microarrays, primary screen, biochemical, small-molecule microarray, 635 nm fluorescence scan (AID 1106).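 Note: score merges emission near 667 nm with signal to noise over three replicate slides.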 As to conditions: DKK1 binding, higher = more signal.
Chain of Dickkopf-related protein 1 (Homo sapiens) (O94907 whole entry, looked up): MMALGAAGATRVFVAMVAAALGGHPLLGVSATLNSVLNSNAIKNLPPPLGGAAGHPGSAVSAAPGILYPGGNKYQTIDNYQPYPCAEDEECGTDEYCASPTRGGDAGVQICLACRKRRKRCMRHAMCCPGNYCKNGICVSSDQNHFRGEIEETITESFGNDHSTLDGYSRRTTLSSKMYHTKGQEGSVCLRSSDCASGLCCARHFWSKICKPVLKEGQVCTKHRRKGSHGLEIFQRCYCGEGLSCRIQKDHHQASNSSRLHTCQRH
Test [20] relates to Inhibin beta A chain (activin A). In words: INHBA (activin A) binders on microarrays, primary screen, biochemical, small-molecule microarray, 635 nm fluorescence scan (AID 1107).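 Note: mouse activin A protein probed at 4.33 µg/mL on printed slides; score merges bound-protein fluorescence near 667 nm with spot signal-to-noise.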 As to conditions: small-molecule microarray binding, higher = more signal.

The source made the active and inactive calls.

Drawing on PubChem BioAssay, this text covers composite z-score and z-score for 5 compounds.

Chain of Torsin-1A-interacting protein 2 (Homo sapiens) (Q8NFQ8 whole entry, looked up): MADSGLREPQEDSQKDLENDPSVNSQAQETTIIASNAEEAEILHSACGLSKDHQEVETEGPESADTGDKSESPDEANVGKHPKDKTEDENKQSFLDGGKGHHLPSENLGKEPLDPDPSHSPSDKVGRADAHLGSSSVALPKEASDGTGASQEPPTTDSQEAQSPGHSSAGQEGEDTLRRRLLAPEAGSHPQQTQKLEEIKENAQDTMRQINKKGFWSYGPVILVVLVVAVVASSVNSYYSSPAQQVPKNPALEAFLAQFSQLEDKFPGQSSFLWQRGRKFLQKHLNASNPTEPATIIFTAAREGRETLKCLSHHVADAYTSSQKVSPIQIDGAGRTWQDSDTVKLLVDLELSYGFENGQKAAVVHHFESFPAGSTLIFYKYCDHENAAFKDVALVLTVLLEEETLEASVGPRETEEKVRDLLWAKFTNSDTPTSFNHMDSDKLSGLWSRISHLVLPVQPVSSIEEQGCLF
Chain of Epidermal growth factor receptor (Homo sapiens) (P00533 whole entry, looked up): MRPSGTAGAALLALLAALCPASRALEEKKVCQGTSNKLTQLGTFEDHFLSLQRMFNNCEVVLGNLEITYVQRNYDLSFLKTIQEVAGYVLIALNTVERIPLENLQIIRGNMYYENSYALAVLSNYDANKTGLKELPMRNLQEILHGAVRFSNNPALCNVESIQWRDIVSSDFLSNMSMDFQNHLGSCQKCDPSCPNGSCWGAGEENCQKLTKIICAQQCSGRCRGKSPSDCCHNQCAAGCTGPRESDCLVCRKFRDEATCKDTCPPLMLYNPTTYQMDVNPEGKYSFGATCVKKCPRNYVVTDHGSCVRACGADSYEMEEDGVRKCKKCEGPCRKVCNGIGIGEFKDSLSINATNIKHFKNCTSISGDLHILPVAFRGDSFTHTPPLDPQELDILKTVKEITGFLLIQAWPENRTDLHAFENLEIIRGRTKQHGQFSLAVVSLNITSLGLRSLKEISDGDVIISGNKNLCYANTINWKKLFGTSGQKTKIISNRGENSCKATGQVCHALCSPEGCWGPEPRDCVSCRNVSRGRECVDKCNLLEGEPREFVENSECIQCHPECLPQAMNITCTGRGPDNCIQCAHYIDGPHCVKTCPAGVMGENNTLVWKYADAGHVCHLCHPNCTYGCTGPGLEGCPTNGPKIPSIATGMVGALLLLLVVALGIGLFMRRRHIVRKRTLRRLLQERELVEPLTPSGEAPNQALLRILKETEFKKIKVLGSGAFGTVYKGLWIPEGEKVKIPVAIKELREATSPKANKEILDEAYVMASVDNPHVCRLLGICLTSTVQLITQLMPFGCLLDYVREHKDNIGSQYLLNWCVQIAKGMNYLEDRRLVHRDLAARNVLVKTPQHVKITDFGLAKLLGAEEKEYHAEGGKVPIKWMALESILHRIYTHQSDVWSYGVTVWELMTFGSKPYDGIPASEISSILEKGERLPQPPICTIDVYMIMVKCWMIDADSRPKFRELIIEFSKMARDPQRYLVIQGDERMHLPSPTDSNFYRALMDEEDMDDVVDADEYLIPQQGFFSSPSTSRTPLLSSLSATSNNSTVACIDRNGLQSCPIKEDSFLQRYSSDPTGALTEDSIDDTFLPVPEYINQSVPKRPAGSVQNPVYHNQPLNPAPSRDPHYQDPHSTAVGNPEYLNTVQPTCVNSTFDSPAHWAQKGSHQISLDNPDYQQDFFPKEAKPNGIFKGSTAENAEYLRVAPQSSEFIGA
Chain of Fibroblast growth factor 10 (Homo sapiens) (O15520 whole entry, looked up): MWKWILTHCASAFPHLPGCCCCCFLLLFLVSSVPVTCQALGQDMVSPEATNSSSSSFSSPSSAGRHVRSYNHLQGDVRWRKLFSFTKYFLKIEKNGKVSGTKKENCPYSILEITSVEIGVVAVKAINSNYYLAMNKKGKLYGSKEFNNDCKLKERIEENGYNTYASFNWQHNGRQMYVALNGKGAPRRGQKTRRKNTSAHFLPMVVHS
Chain of Follistatin-related protein 3 (Homo sapiens) (O95633 whole entry, looked up): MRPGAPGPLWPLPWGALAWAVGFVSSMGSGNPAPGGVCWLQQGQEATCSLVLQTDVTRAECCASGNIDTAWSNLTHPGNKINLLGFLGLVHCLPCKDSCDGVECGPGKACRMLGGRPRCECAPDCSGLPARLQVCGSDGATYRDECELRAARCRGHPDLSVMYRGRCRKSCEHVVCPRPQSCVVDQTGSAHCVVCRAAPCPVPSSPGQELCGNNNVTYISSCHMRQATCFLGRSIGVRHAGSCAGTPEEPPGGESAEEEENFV

For the compound `CC(=O)n1cc(C(O)C2C=CC3C(=O)N(Cc4ccccc4)C(=O)C3N2n2cnnc2)c2ccccc21` (stereo not given), the composite z-score in test [1] is 0.77; in test [5] it was 1.23; in test [7], -0.0858; in test [8], -0.415; in test [9] it was 0.193; in test [10], 0.728. Moreover, the composite z-score is 1.17 in test [11]; -0.0358 in test [12]; 0.205 in [13]; -0.167 in test [15]; -0.243 in test [16]; -0.0707 in test [17]. In addition, the composite z-score in test [18] is 0.19; in test [19], 0.12; in test [20] it was 0.713. For the same compound, the z-score in test [2] was -0.423 (inactive); in test [3], 0.552 (inactive); in test [4] it was 0.192 (inactive); in test [6], -0.901 (inactive); in test [14] it was 0.108 (inactive).
Take `CN1C(=O)C2C=CC(C(O)c3c(F)cccc3Cl)N(Nc3ccccc3)C2C1=O` (stereo not given): the composite z-score in test [1] worked out at 1.04; in test [5] it was 3.44; in [7] it was 0.244; in [8], 0.0319; in [9], 1.07; in [10] it was 0.0562. For the same compound, the composite z-score was 1.54 in test [11]; 0.308 in test [12]; 0.92 in [13]; 0.657 in [15]; -0.0475 in [16]; 0.257 in test [17]. Besides, the composite z-score in test [18] was 0.71; in test [19], -0.534; in [20] it was 0.909. Moreover, the z-score in test [2] was -0.0908 (inactive); in test [3], 1.19 (inactive); in test [4], 0.437 (inactive); in test [6] it was -0.757 (inactive); in test [14], 1.29 (inactive).
Turning to `COC(=O)C[C@H]1O[C@]2(C(=O)N(C)c3ccccc32)[C@@H](C)[C@@H]1[Si](C)(C)c1ccc(C)cc1`, the composite z-score in test [1] is 1.12; in test [5], 0.797; in test [7] it was -0.137; in [8] it was 1.27; in test [9], 0.989; in test [10], -0.0674. The composite z-score was 0.486 in [11]; -0.276 in [12]; -0.203 in [13]; 0.749 in test [15]; 0.96 in test [16]; 0.41 in [17]. Moreover, the figures for the composite z-score in test [18], in [19] and in test [20] were 0.958, 0.501 and 0.0223, respectively. The z-score was -0.421 (inactive) in test [2]; -11.3 (active) in test [3]; -0.673 (inactive) in [4]; 2.17 (inactive) in test [6]; -0.283 (inactive) in test [14].
For `C=CCNC(=O)[C@@H]1[C@H]2C(=O)O[C@H](c3ccccc3)[C@H](c3ccccc3)N2[C@H](c2ccccc2OCCO)[C@@]12C(=O)N(C(=O)OCCOC)c1ccc(C#CC3=CCCCC3)cc12`, the composite z-score was 1.54 in test [1]; 2.31 in [5]; -0.205 in test [7]; 1.34 in test [8]; 1.15 in test [9]; -0.0435 in [10]. Further, the composite z-score stood at 1.26 in test [11]; 0.057 in test [12]; 0.144 in test [13]; 1.15 in [15]; 1.16 in test [16]; 0.469 in [17]. Moreover, the composite z-score in [18] is 0.831; in [19] it was 0.373; in test [20], -0.0496. For the same compound, the z-score in [2] was 0.363 (inactive); in [3] it was -0.0834 (inactive); in test [4] it was 3.14 (inactive); in [6], 0.906 (inactive); in test [14] it was -1.1 (inactive).
On to `CC1CC/C=C\[C@H]2OC34C=CCN(C(C)C)C(=O)[C@H]3N(CCCCCO)C(=O)[C@@H]4C2C(=O)O1` (stereo not given in full), for which the composite z-score in [1] is -0.897; in test [5] it was -0.573; in [7], -0.139; in test [8], -1.43; in test [9], -0.208; in test [10], -0.281. Further, the composite z-score is 0.382 in test [11]; -0.0733 in test [12]; 0.655 in [13]; -0.82 in test [15]; -0.609 in [16]; -1.4 in [17]. The composite z-score was -1.05 in test [18], -1.73 in test [19] and -0.15 in [20]. In addition, the z-score in test [2] is -0.104 (inactive); in test [3] it was -0.931 (inactive); in test [4], -0.958 (inactive); in test [6], 0.827 (inactive); in test [14] it was -0.356 (inactive).
